Screening data from PubChem BioAssay.
TDP-43 yeast inh: inhibitors of TDP-43 toxicity in yeast | actives 1.8% (n = 410,000) | TDP-43 expressing yeast growth rescue, BacTiter-Glo, 24 h | Potency, µM (doses to about 46.1 µM), without a hit: at the top dose growth rescue (activation), actives largely listed as activators; further: % of control where 0% means no effect; nearly all actives have a fitted effect of over 50% in size
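In this qHTS, compounds that restore growth of yeast expressing TDP-43 appear as activators. Cells (OD600=0.02, galactose medium, raffinose-pregrown) are incubated with compound 24 hr at 30 deg C and growth is quantified by BacTiter-Glo.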
aSyn yeast inh: rescues yeast growth from alpha-synuclein toxicity; actives 0.14% (n = 370,000); Yeast expressing alpha-synuclein, growth rescue, BacTiter-Glo, 24 h; AID 652106; Potency, µM (doses to about 46.1 µM), inactives show at the top dose growth rescue (activation), actives largely listed as activators; further: % of control where 0% means no effect; nearly all actives have a fitted effect of over 65% in size
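Readout is rescue of growth in alpha-synuclein-expressing yeast, so inhibitors of toxicity appear as activators. Growth after 24 hr at 30 deg C in galactose medium is quantified by luminescence.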
FUS yeast rescue: suppressors of FUS proteinopathy in yeast. S. cerevisiae FUS-expressing, growth rescue, OD600, 24 h. Potency, µM (doses to about 76.6 µM), usual class: activators. actives 0.24% (n = 390,000);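 further: plate controls were DMSO vehicle for no effect and reference control for full effect; nearly all actives have a fitted effect of over 55% in size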
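Galactose (2%) drives FUS expression in yeast precultured in raffinose; seeding density OD 0.005. Test compounds incubated 24hr at 30C and 99% humidity before absorbance at 600 nm was measured.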
Abeta yeast res: compounds reversing amyloid beta toxicity in yeast; yeast expressing A-beta42, growth rescue, OD600, 48 h; response scale: 0% DMSO, 100% iron-clioquinol control; Potency, µM (top dose mostly 46.1 µM), most hits filed as activators; actives 0.063% (n = 410,000); further: nearly all actives have a fitted effect of over 55% in size
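Yeast A-beta toxicity model in growth medium with pinned compounds, 48 h at 30 C; growth read as absorbance at 600 nm. Normalized to FeCl3/clioquinol equimolar mix (positive) and DMSO (negative).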
* marks the source's active call; other numbers are inactive results. The list is not random: actives were taken first. Their share in the collection is about 2.1%. The call rests on the fitted dose curve; in most records, active means well fitted curve in the direction sought with a large enough effect; inconclusive means small, poorly fitted or top-dose-only effect, or another doubt; inactive means no such curve, though single readings can be large; an effect the other way counts as inactive or inconclusive. Potency means the concentration at half of the fitted maximal effect.

For Cc1ccc(Cc2c(-c3ccc(Br)cc3)nc3ccc(Cl)cn23)cc1 the results were TDP-43 yeast inh 26%, aSyn yeast inh 0%, FUS yeast rescue inactive and Abeta yeast res inactive.
For Cc1ccc(S(=O)(=O)Nc2cccc(-c3ccc(N4CCCCCC4)nn3)c2)cc1C the results were TDP-43 yeast inh -3%, aSyn yeast inh 0% and FUS yeast rescue 22µM*.
Screening Cc1cc(C)c(S(=O)(=O)n2ccc3ccccc32)c(C)c1 returned TDP-43 yeast inh 19%, aSyn yeast inh 7%, FUS yeast rescue inactive and Abeta yeast res inconclusive.
Screening COc1ccc(OC(=O)OCc2ccccc2)cc1 returned TDP-43 yeast inh 8%, aSyn yeast inh -8%, FUS yeast rescue inactive and Abeta yeast res inactive.
Cc1nn(-c2ccccc2)c(N2CCCC2)c1/C=N/NC(=O)c1ccccc1O was read as TDP-43 yeast inh 5%, aSyn yeast inh -7%, FUS yeast rescue inactive and Abeta yeast res inactive.
Screening Cc1nc(Cc2ccc(OC(C)C)cc2)[nH]c(=O)c1CC(=O)O returned TDP-43 yeast inh 1%, aSyn yeast inh 3%, FUS yeast rescue inactive and Abeta yeast res inactive.
Screening CSc1ccc(Cn2c(C)c(C(=O)NCc3ccc(Cl)c(Cl)c3)sc2=O)cc1 returned TDP-43 yeast inh 12%, aSyn yeast inh 1%, FUS yeast rescue inconclusive and Abeta yeast res inconclusive.
CSc1nc(-c2ccc(Cl)cc2)nn1C(=O)c1ccco1 was read as TDP-43 yeast inh 15%, aSyn yeast inh 2%, FUS yeast rescue inactive and Abeta yeast res inactive.
Screening O=C(Nc1nnc(-c2ccco2)o1)c1ccc(Cl)cc1 returned TDP-43 yeast inh inconclusive, aSyn yeast inh 11µM*, FUS yeast rescue inactive and Abeta yeast res inconclusive.
O=C1NC(c2ccccc2)C(c2ccccc2)N1 (stereo unspecified) was read as TDP-43 yeast inh -2%, aSyn yeast inh -1% and Abeta yeast res inactive.
Screening CC(C)=CCC[C@](C)(O[C@@H]1O[C@H](CO[C@@H]2OC[C@H](O[C@@H]3OC[C@@H](O)[C@H](O)[C@H]3O)[C@H](O)[C@H]2O)[C@@H](O)[C@H](O)[C@H]1O)C1CC[C@]2(C)C1[C@H](O)CC1[C@@]3(C)CC[C@H](O)C(C)(C)C3[C@@H](O)C[C@]12C (stereo partly specified) returned TDP-43 yeast inh 5%, aSyn yeast inh 0%, FUS yeast rescue inactive and Abeta yeast res inactive.
Screening COc1ccc(Nc2nc3c(C)cccn3c(=O)c2C=NCc2ccccc2)cc1 returned TDP-43 yeast inh 13%, aSyn yeast inh -1%, FUS yeast rescue inactive and Abeta yeast res inactive.
CC(C)Cn1c(/C=C/c2ccc(F)cc2)nc2ccccc21 was read as TDP-43 yeast inh 14µM*, aSyn yeast inh -14%, FUS yeast rescue inactive and Abeta yeast res inactive.
Screening C[C@@H]1C(c2ccccc2)=NN(c2ccc(Br)cc2)[C@H]1C(=O)N1CCOC1=O returned TDP-43 yeast inh inconclusive, aSyn yeast inh 20µM*, FUS yeast rescue inactive and Abeta yeast res inactive.
O=c1ccc(C(F)(F)F)cn1Cc1cc(=O)n2ccsc2n1 was read as TDP-43 yeast inh 1%, aSyn yeast inh -9%, FUS yeast rescue inactive and Abeta yeast res inactive.
CCOc1ccc(NC(=O)CC2CC(C)(C)OC2=O)cc1 (stereo unspecified) was read as TDP-43 yeast inh 3%, aSyn yeast inh 8%, FUS yeast rescue inactive and Abeta yeast res inactive.
Screening COc1ccc(C(O)c2nc(-c3ccc4ccccc4c3)cs2)cc1 (stereo unspecified) returned TDP-43 yeast inh 3%, aSyn yeast inh 3.5µM*, FUS yeast rescue inactive and Abeta yeast res inactive.
For Cc1cccc(C(=O)O/N=C(\N)c2ccccn2)c1 the results were TDP-43 yeast inh 13µM*, aSyn yeast inh -24%, FUS yeast rescue inactive and Abeta yeast res inactive.
CC(=O)N1CCN(c2nc(CC(C)C)c3c(c2C#N)CCC3)CC1 was read as TDP-43 yeast inh 22%, aSyn yeast inh 7%, FUS yeast rescue inactive and Abeta yeast res inactive.
CCCSc1nc2c(c(=O)n1CC)SC(C)C2 (stereo unspecified) was read as TDP-43 yeast inh 22µM*, aSyn yeast inh -10%, FUS yeast rescue inactive and Abeta yeast res inactive.
